As a reminder, the residual activity is the signal under treatment as a percentage of the control signal.

The target of experiment [1] is T1, CDK9/cyclin T1 (Homo sapiens) (UniProt O60563+P50750). Particulars: at 1 µM.
Experiment [2] has as its target T1, CDK9/cyclin T1 (Homo sapiens). Particulars: at 10 µM.
Experiment [3] has as its target T2, Serine/threonine-protein kinase Chk1 (Homo sapiens) (UniProt O14757).
T2 sequence (whole entry): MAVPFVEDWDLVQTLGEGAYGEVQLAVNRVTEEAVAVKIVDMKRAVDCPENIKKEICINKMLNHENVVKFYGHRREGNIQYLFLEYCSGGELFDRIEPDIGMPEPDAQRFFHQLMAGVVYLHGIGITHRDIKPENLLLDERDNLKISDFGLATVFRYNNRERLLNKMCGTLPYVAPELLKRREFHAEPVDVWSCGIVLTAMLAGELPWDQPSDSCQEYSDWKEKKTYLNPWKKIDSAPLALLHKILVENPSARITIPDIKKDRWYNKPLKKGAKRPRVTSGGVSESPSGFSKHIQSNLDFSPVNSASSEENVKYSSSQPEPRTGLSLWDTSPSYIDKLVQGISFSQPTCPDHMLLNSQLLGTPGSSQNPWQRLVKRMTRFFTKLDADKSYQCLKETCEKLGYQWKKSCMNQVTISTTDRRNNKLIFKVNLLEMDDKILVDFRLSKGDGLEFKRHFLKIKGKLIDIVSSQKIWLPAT
The following applies: at 1 µM.

The target in experiment [4] is T2, Serine/threonine-protein kinase Chk1 (Homo sapiens). Particulars: at 10 µM.
Experiment [5] concerns the target Serine/threonine-protein kinase Chk2 (Homo sapiens) (UniProt O96017). The following applies: at 1 µM.
Experiment [6] shares this target. Particulars: at 10 µM.
The target in experiment [7] is Casein kinase I isoform gamma-1 (Homo sapiens) (UniProt Q9HCP0). The following applies: at 1 µM.
The target is the same in experiment [8]. Particulars: at 10 µM.
Experiment [9] concerns the target Casein kinase I isoform delta (Homo sapiens) (UniProt P48730). The following applies: at 1 µM.
Experiment [10] has the same target. Particulars: at 10 µM.
In experiment [11] the target is T3, Casein kinase II (Homo sapiens) (UniProt P67870+P68400+P19784). The following applies: at 1 µM.
In experiment [12] the target is T3, Casein kinase II (Homo sapiens). The following applies: at 10 µM.
In experiment [13] the target is Casein kinase II subunit alpha' (Homo sapiens) (UniProt P19784). Particulars: at 1 µM.
The target is the same in experiment [14]. Particulars: at 10 µM.
Experiment [15] has as its target Dual specificity protein kinase CLK2 (Homo sapiens) (UniProt P49760). Particulars: at 1 µM.
Experiment [16] shares this target. Particulars: at 10 µM.
The target of experiment [17] is Dual specificity protein kinase CLK3 (Homo sapiens) (UniProt P49761). Particulars: at 1 µM.
Experiment [18] shares this target. Particulars: at 10 µM.
For experiment [19], the target named is Tyrosine-protein kinase CSK (Homo sapiens) (UniProt P41240). Particulars: at 1 µM.
Experiment [20] shares this target. The following applies: at 10 µM.

Sequence of Dual specificity protein kinase CLK3 (Homo sapiens) (P49761 whole entry, looked up): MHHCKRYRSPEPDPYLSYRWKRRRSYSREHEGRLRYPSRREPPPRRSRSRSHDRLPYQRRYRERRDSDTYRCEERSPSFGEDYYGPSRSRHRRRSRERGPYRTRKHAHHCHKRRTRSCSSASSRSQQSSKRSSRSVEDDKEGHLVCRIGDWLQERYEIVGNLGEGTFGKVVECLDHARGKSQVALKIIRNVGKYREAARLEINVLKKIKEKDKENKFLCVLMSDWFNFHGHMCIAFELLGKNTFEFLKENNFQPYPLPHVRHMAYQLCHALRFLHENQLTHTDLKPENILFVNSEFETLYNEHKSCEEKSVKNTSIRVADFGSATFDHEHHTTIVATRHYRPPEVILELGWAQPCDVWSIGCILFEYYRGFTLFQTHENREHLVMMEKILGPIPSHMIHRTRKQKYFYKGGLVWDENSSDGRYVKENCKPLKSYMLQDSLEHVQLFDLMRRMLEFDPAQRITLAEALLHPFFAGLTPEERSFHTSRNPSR
Sequence of Casein kinase I isoform delta (Homo sapiens) (P48730 whole entry, looked up, canonical isoform): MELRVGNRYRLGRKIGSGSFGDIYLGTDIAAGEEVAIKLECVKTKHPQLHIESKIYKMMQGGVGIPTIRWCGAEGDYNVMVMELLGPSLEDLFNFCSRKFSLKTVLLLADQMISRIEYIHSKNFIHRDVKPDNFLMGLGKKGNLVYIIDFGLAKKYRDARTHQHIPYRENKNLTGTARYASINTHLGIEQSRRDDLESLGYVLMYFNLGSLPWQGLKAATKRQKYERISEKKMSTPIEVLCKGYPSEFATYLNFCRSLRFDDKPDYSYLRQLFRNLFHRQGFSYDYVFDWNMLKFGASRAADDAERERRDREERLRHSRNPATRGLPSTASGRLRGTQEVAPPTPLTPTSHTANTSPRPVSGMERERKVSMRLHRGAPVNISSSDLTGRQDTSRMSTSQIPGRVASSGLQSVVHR
Sequence of Casein kinase I isoform gamma-1 (Homo sapiens) (Q9HCP0 whole entry, looked up, canonical isoform): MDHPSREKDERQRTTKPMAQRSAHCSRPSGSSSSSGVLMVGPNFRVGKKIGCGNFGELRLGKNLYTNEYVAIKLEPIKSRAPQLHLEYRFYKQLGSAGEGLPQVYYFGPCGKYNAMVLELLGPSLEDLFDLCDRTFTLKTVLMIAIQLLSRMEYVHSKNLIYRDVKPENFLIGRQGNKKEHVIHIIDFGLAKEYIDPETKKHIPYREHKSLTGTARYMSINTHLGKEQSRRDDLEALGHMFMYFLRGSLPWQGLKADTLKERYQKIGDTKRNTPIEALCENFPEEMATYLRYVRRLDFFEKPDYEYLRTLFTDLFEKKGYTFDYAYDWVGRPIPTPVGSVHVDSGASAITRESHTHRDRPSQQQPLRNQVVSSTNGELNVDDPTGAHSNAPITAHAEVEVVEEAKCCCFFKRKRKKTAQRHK
Sequence of Casein kinase II subunit alpha' (Homo sapiens) (P19784 whole entry, looked up): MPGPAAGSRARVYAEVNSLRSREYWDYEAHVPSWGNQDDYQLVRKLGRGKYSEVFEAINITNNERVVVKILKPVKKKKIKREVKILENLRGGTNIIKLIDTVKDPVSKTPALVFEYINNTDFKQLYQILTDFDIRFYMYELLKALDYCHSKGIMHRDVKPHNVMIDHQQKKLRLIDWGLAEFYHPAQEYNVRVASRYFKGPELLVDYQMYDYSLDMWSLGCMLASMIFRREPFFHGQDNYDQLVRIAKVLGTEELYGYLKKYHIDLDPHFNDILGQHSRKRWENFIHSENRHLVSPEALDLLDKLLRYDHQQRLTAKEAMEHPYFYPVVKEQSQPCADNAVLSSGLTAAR
T3 sequence (P19784 whole entry, looked up): as above
T3 sequence (P67870 whole entry, looked up): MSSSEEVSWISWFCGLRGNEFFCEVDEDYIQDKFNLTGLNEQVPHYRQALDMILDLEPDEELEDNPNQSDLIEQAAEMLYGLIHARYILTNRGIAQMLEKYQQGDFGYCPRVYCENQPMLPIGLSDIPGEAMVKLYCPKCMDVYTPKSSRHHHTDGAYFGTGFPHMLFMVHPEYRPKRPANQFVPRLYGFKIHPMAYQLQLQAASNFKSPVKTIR
T3 sequence (P68400 whole entry, looked up): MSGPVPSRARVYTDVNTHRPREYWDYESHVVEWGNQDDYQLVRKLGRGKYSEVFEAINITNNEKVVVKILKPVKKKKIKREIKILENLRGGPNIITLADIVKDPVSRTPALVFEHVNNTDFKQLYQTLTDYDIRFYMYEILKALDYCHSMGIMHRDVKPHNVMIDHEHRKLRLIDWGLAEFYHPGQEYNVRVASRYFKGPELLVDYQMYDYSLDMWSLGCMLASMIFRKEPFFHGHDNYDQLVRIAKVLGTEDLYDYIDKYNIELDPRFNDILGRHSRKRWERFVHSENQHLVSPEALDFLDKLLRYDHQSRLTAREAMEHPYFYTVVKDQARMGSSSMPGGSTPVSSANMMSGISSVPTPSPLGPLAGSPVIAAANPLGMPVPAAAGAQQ
Sequence of Dual specificity protein kinase CLK2 (Homo sapiens) (P49760 whole entry, looked up): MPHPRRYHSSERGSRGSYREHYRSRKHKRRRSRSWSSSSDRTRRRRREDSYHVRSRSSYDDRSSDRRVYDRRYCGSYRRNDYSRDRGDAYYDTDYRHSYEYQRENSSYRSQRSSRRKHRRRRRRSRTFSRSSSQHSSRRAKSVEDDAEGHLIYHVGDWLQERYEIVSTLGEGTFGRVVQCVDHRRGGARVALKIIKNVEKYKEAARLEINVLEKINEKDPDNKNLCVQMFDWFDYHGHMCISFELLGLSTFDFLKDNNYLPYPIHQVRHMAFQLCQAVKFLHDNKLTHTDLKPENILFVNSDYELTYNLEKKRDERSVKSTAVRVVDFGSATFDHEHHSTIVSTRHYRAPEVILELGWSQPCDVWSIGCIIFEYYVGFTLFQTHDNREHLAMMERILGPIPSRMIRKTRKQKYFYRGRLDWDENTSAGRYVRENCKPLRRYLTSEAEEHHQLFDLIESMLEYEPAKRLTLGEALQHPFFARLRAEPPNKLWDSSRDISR
Sequence of Serine/threonine-protein kinase Chk2 (Homo sapiens) (O96017 whole entry): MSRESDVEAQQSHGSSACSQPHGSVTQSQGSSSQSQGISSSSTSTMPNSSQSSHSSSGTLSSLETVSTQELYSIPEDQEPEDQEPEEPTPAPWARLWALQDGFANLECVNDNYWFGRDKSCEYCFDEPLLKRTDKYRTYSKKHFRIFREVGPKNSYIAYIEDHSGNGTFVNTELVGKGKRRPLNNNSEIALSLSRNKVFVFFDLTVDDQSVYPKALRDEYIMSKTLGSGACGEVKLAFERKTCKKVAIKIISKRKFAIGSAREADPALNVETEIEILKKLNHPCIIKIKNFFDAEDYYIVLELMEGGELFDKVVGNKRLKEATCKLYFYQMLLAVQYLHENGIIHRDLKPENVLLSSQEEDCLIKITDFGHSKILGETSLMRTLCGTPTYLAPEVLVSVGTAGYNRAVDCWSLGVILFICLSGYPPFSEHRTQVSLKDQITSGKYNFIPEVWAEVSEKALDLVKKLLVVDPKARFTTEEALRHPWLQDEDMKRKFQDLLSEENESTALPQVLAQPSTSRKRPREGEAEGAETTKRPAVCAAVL
Sequence of Tyrosine-protein kinase CSK (Homo sapiens) (P41240 2-450 limits assumed): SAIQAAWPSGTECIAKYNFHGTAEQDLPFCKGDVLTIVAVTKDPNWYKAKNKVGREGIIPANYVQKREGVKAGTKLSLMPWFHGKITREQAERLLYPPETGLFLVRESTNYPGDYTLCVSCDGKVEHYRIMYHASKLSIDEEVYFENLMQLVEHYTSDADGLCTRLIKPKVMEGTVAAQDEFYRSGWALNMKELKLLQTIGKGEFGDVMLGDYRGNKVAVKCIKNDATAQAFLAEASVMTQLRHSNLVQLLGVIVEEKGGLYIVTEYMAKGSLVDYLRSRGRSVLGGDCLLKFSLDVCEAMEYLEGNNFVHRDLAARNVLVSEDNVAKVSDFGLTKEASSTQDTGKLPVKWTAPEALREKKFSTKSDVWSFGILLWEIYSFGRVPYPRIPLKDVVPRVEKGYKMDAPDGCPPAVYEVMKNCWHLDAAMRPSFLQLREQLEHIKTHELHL

On to `CC(C)n1cnc2c(NCc3ccccc3)nc(NCCCO)nc21`, for which the residual activity in experiment [1] amounted to 56%; in experiment [2], 7%; in experiment [3] it was 95%; in experiment [4], 87%; in experiment [5], 86%; in [6], 60%. Also, the residual activity came out at 94% in experiment [7]; 49% in experiment [8]; 70% in experiment [9]; 22% in [10]; 102% in experiment [11]; 94% in experiment [12]. Besides, the residual activity in [13] worked out at 110%; in experiment [14] it was 108%; in experiment [15], 53%; in [16], 14%; in experiment [17], 88%; in experiment [18], 67%. Also, the results for the residual activity in experiment [19] and in [20] were 104% and 100%, respectively.
As for `CC(=O)O/N=C1\C(=C2\C(=O)Nc3cc(Br)ccc32)Nc2ccccc21`, the residual activity in experiment [1] was determined as 63%; in experiment [2], 51%; in experiment [3], 95%; in experiment [4], 65%; in [5] it was 71%; in experiment [6] it was 26%. Moreover, the residual activity in [7] stood at 99%; in [8] it was 82%; in experiment [9], 78%; in experiment [10] it was 48%; in [11], 96%; in experiment [12] it was 90%. In addition, the residual activity in experiment [13] is 102%; in [14] it was 89%; in experiment [15], 102%; in experiment [16] it was 65%; in experiment [17], 82%; in [18], 76%. The values for the residual activity in experiment [19] and in experiment [20] were 104% and 86%, respectively.
Consider `O=C1NC(=O)c2c1c1c3ccccc3[nH]c1c1[nH]c3cc(Br)ccc3c21`, for which the residual activity turned out to be 82% in [1]; 76% in [2]; 77% in experiment [3]; 47% in [4]; 33% in experiment [5]; 30% in experiment [6]. In addition, the residual activity in experiment [7] worked out at 104%; in [8] it was 88%; in experiment [9], 92%; in experiment [10], 90%; in experiment [11], 104%; in [12], 94%. For the same compound, the residual activity is 96% in [13]; 86% in experiment [14]; 98% in [15]; 87% in experiment [16]; 82% in experiment [17]; 81% in [18]. The residual activity is 96% in experiment [19] and 84% in experiment [20].
With `O=c1c2ccccc2[nH]c(=S)n1CCN1CCC(=C(c2ccc(F)cc2)c2ccc(F)cc2)CC1`, the residual activity in [1] was determined as 100%; in experiment [2], 97%; in experiment [3], 95%; in [4], 104%; in experiment [5], 93%; in [6], 85%. Moreover, the residual activity in [7] came to 82%; in experiment [8] it was 78%; in experiment [9] it was 80%; in experiment [10], 63%; in experiment [11] it was 89%; in [12] it was 116%. In addition, the residual activity was found to be 125% in experiment [13]; 93% in [14]; 115% in experiment [15]; 94% in experiment [16]; 90% in experiment [17]; 64% in [18]. Further, the residual activity in experiment [19] amounted to 120%; in experiment [20], 98%.
For the compound `O=C1c2ccccc2-[n+]2ccc3c([nH]c4ccccc43)c21`, the residual activity is 86% in experiment [1]; 92% in experiment [2]; 94% in [3]; 87% in experiment [4]; 77% in [5]; 75% in experiment [6]. Moreover, the residual activity in experiment [7] stood at 98%; in experiment [8], 81%; in experiment [9], 79%; in [10] it was 77%; in experiment [11], 87%; in [12], 71%. Moreover, the residual activity in experiment [13] was 104%; in experiment [14], 85%; in experiment [15], 114%; in experiment [16], 103%; in experiment [17] it was 79%; in experiment [18], 72%. Also, the residual activity in experiment [19] amounted to 86%; in experiment [20] it was 88%.
With `Ic1cccc(CSc2nnc(-c3ccncc3)o2)c1`, the residual activity was determined as 75% in experiment [1]; 87% in experiment [2]; 57% in experiment [3]; 49% in [4]; 72% in experiment [5]; 65% in [6]. Further, the residual activity worked out at 101% in [7]; 84% in experiment [8]; 83% in experiment [9]; 75% in experiment [10]; 87% in experiment [11]; 87% in experiment [12]. Moreover, the residual activity was 101% in experiment [13]; 97% in experiment [14]; 12% in [15]; 13% in experiment [16]; 65% in experiment [17]; 45% in [18]. The results for the residual activity in [19] and in experiment [20] were 104% and 94%, respectively.
On to `O=c1cc(-c2cccc3c2Sc2ccccc2S3)oc(N2CCOCC2)c1`, for which the residual activity is 100% in [1]; 89% in [2]; 97% in [3]; 94% in [4]; 106% in experiment [5]; 87% in experiment [6]. Besides, the residual activity in experiment [7] amounted to 101%; in experiment [8], 43%; in experiment [9] it was 92%; in experiment [10] it was 44%; in experiment [11] it was 106%; in experiment [12] it was 109%. Moreover, the residual activity in experiment [13] turned out to be 107%; in experiment [14], 104%; in experiment [15] it was 104%; in experiment [16] it was 92%; in experiment [17], 100%; in [18], 87%. The residual activity was determined as 103% in experiment [19] and 99% in [20].

The record behind these values is ChEMBL document CHEMBL2218924, “A broad activity screen in support of a chemogenomic map for kinase signalling research and drug discovery” (Biochem J, 2013).
